Inconclusive results are not listed. Activity calls are given as the source filed them. Calls come from the whole dose curve; as a rule, active = well fitted inhibition curve with a large enough effect; inconclusive = small, poorly fitted or top-dose-only effect; inactive = flat fitted curve, though single readings scatter.
Assays:
[1] = test system: CRL-7250; assay: Cytotoxic Profiling of Annotated Libraries Using Quantitative High-Throughput Screening (AID 1296008); details: Five cell lines viability, CellTiter-Glo ATP luminescence, 48-72 h; max response: active compounds read low; for max response: % is set by controls: 0 for no effect and ±100 for the full control effect
Method in brief: (§1)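 Compounds were pin-transferred onto cells and incubated 48 or 72 hr at 37 degree Celsius, 95% humidity. CellTiter-Glo was added, plates sat 10 min at room temperature, then ATP-coupled luminescence was imaged as the viability read-out.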

[2] = test system: HEK293; assay: as above; details: Five cell lines viability, CellTiter-Glo ATP luminescence, 48-72 h; max response: active compounds read low
Method in brief: as §1

[3] = test system: HaCat; assay: as above; details: Five cell lines viability, CellTiter-Glo ATP luminescence, 48-72 h; max response: active compounds read low
Method in brief: as §1

[4] = test system: KB-3-1; assay: as above; details: Five cell lines viability, CellTiter-Glo ATP luminescence, 48-72 h; max response: active compounds read low
Method in brief: as §1

[5] = test system: NIH3T3; assay: as above; details: Five cell lines viability, CellTiter-Glo ATP luminescence, 48-72 h; max response: active compounds read low
Method in brief: as §1

[6] = test system: HACAT; assay: qHTS assay to identify novel small-molecules to repurpose for Merkel cell carcinoma treatment (AID 1296009); details: MCC and control cell lines, CellTiter-Glo viability, 72 h; at 44.8 µM (top of the series) unless noted
Method in brief: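 qHTS format: cells treated with library compounds in DMSO across 8 (NPC) or 11 (MIPE) concentrations. Readout after 72 hr at 37 degree celsius was CellTiter-Glo luminescence.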

Measured: max response
Note: nearly all actives have a fitted effect of over 60% in size.

COc1cc(Nc2ccc([N+](=O)[O-])cc2C(=O)O)cc2ccccc12
inactive: [1] -0.179% | [2] 1.77% | [3] | [4] -5.92% | [5] -2.53% | [6]

CC1(C)OC(=O)C=C[C@@]2(C)C1CC(=O)[C@]1(C)C2CC[C@@]2(C)[C@H](c3ccoc3)OC(=O)[C@H]3O[C@]321 (some centres not stated)
inactive: [1] -0.596% | [2] -1.27% | [3] | [4] | [5] -2.44% | [6] inactive [at 17.4 µM]

COc1cc(CCCO)ccc1O[C@@H]1O[C@H](CO)[C@@H](O)[C@H](O)[C@H]1O
inactive: [1] | [2] 0.679% | [3] | [4] | [5] -1.2% | [6]

C=C1[C@H](OC(C)=O)[C@H]2[C@@H](OC(C)=O)C(C)C[C@]2(OC(C)=O)C(=O)[C@H](C)/C=C/C(C)(C)C(=O)[C@H](OC(=O)C(C)C)[C@H]1OC(C)=O (some centres not stated)
inactive: [1] 2.65% | [2] -3.57% | [3] | [4] | [5] | [6] inactive [at 17.4 µM]

CC(=O)OCC1=CCC2C(C)(C)CCCC2(C)C12CCC(C)(CC(=O)O)O2 (configuration not stated)
inactive: [1] -2.76% | [2] -0.588% | [3] | [4] 5.22% | [5] | [6]

Cc1ccccc1-n1nc(-c2c(-c3ccc(F)cc3)nn3c2NC[C@@H](CO)C3)ccc1=O
inactive: [1] 1.82% | [2] -7.72% | [3] | [4] 1.64% | [5] | [6]

O=C(O)CCc1cccc(O)c1O[C@@H]1O[C@H](CO)[C@@H](O)[C@H](O)[C@H]1O
inactive: [1] 3.73% | [2] -3.2% | [3] | [4] 8.15% | [5] | [6]

CN1CCCC1Cc1c[nH]c2ccc(CCS(=O)(=O)c3ccccc3)cc12 (configuration not stated)
inactive: [1] | [2] -7.1% | [3] | [4] 7.71% | [5] | [6]

O=C(NCCN1CCCC1)c1cc(-c2ccc(CN3CCOCC3)cc2)nc2ccc(F)cc12
inactive: [1] 3.26% | [2] 2.05% | [3] | [4] | [5] 1.71% | [6] inactive [at 17.4 µM]

C[C@H](/C=C/[C@@]1(O)[C@H](C)CC(=O)CC1(C)C)O[C@@H]1O[C@H](CO[C@@H]2OC[C@@H](O)[C@H](O)[C@H]2O)[C@@H](O)[C@H](O)[C@H]1O
inactive: [1] | [2] -7.74% | [3] | [4] | [5] -1.42% | [6] inactive [at 17.4 µM]

O=C(O)[C@H]1Cc2ccccc2CN1
inactive: [1] 1.62% | [2] 4.72% | [3] | [4] 0.759% | [5] 4.47% | [6] inactive [at 4.96 µM]

CC1(C)CC[C@]2(C(=O)O[C@@H]3O[C@H](CO)[C@@H](O)[C@H](O)[C@H]3O)[C@H](O)C[C@]3(C)C(=CCC4[C@@]5(C)CC[C@H](O[C@@H]6OC[C@@H](O)[C@H](O)[C@H]6O)[C@@](C)(C(=O)O)C5CC[C@]43C)[C@@H]2C1 (some centres not stated)
inactive: [1] -8.24% | [2] -10.4% | [3] | [4] -4.94% | [5] 4.43% | [6] inactive [at 17.4 µM]

CC1(C)CCC2(C(=O)O)C(O)CC3(C)C(=CCC4C5(C)CCC(OC6OC(CO)C(O)C(O)C6OC6OC(CO)C(O)C(O)C6OC6OCC(O)(CO)C6O)C(C)(C)C5CCC43C)C2C1 (configuration not stated)
inactive: [1] -4.69% | [2] -13.6% | [3] | [4] | [5] | [6] inactive [at 9.27 µM]

C=C1[C@@H]2CC[C@@]3(C)[C@H](c4ccoc4)OC(=O)C[C@]13O[C@H]1CC(=O)C(C)(C)[C@H](C(O)C(=O)OC)[C@]12C (some centres not stated)
inactive: [1] -0.794% | [2] -5.89% | [3] | [4] | [5] | [6] inactive [at 17.4 µM]

CC(C)=CCc1c(O)cc2oc3cc(C)cc(O)c3c2c1C
inactive: [1] 2.07% | [2] -2.32% | [3] | [4] -6.44% | [5] 3.67% | [6]

C[C@@H](CC[C@@H]1[C@@]2(C)CCCC(C)(C)C2CC[C@@]1(C)O)CC(=O)O (some centres not stated)
inactive: [1] | [2] -2.2% | [3] | [4] | [5] 0.858% | [6]

CC(C)/C=C1/NC(=O)C(C(C)C)n2c1nc1c(O)cccc1c2=O (configuration not stated)
inactive: [1] | [2] -10.9% | [3] | [4] 3.96% | [5] -2.82% | [6]

O=C(O)c1cccc(CN2C(=O)/C(=C(\c3ccccc3)c3ccc(Cl)cc3)c3ccccc32)c1
inactive: [1] 3.11% | [2] -10.4% | [3] | [4] 5.03% | [5] -3.22% | [6]

C=C1CC23CC1CCC2C12OC(=O)C(C)(C(O)CC1O)C2C3C(=O)O (configuration not stated)
inactive: [1] -0.83% | [2] -15.6% | [3] | [4] 1.34% | [5] -6.25% | [6]

CC(C)(O)/C=C/C(=O)[C@](C)(O)[C@H]1[C@H](O)C[C@@]2(C)[C@@H]3CC=C4[C@@H](C=C(O[C@@H]5O[C@H](CO)[C@@H](O)[C@H](O)[C@H]5O)C(=O)C4(C)C)[C@]3(C)C(=O)C[C@]12C
inactive: [1] -3.34% | [2] -7.75% | [3] | [4] 0.874% | [5] 1.79% | [6] inactive [at 17.4 µM]

N[C@@H](CCNCc1ccc(Cl)cc1)C(=O)N1CCCCC1
inactive: [1] | [2] 2.57% | [3] | [4] 7.85% | [5] -2.5% | [6]

CC(=O)O[C@@H]1C[C@@H](C)[C@](O)(CCC2=CC(=O)OC2)[C@@]2(C)CCCC(C)(C)C12 (some centres not stated)
inactive: [1] | [2] -5.82% | [3] | [4] 9.64% | [5] 2.01% | [6]

CC1=CC(=O)C(=C(C)C)CC2C(C)(O)CCC12O (configuration not stated)
inactive: [1] | [2] -0.243% | [3] | [4] 8.8% | [5] | [6]

CC(=O)N[C@H]1[C@H](O[C@H]2CC[C@]3(C)C4CC=C5[C@@H]6CC(C)(C)CC[C@]6(C(=O)O)[C@H](O)C[C@@]5(C)[C@]4(C)CC[C@H]3C2(C)C)O[C@H](CO)[C@@H](O)[C@@H]1O (some centres not stated)
inactive: [1] -7.8% | [2] -6.92% | [3] | [4] -6.34% | [5] | [6] inactive [at 17.4 µM]

Cc1nc(-c2cccnc2)sc1C(=O)Nc1ccccc1-c1cn2c(CN3CCOCC3)csc2n1
inactive: [1] -2.14% | [2] -4.67% | [3] | [4] -10.4% | [5] -1.07% | [6]

C[C@@H]1O[C@@H](O[C@H]2[C@H](OC(=O)[C@]34CCC(C)(C)C[C@H]3C3=CCC5[C@@]6(C)CC[C@H](O[C@@H]7O[C@H](CO[C@@H]8OC[C@H](O)[C@H](O)[C@H]8O)[C@@H](O)[C@H](O)[C@H]7O)C(C)(C)C6CC[C@@]5(C)[C@]3(C)C[C@H]4O)OC[C@@H](O)[C@@H]2O)[C@H](O)[C@H](O[C@@H]2OC[C@](O)(CO)[C@H]2O)[C@H]1O[C@@H]1OC[C@H](O)[C@H](O[C@@H]2OC[C@@H](O)[C@H](O)[C@H]2O)[C@H]1O (some centres not stated)
inactive: [1] | [2] -12.4% | [3] | [4] 6% | [5] -2.23% | [6] inactive [at 9.27 µM]

CC(C)(O)C1CC=C(C(=O)OC[C@H]2O[C@@H](Oc3cc(C(=O)O)cc(O)c3O)[C@H](O)[C@@H](O)[C@@H]2O)CC1 (some centres not stated)
inactive: [1] 1.76% | [2] 3.21% | [3] | [4] | [5] | [6] inactive [at 17.4 µM]

— PubChem BioAssay (NCATS)
